Data: PubChem BioAssay (Tox21)
Records with an inconclusive call do not appear. A call without a number means that no potency is given here. The source made the active and inactive calls. Calls come from the whole dose curve; as a rule, active = well fitted curve in the direction sought with a large enough effect in the repeat runs; inconclusive = weak or mixed curves; inactive = no such curve, though single readings can be large; an effect the other way counts as inactive or inconclusive.

Key:
[1] = A CellTox Green Cytotoxicity Assay to monitor cytotoxicity in HEK293 cells - 32 hour (AID 1224881); conditions: CellTox Green fluorescence; series mostly up to 76.8 µM; note: nearly all actives have a fitted effect of over 40% in size; note: potency is the fitted concentration of half-maximal effect
Outline: (§1)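 Fluorescence from a DNA-binding dye excluded by viable cells was measured repeatedly in the same HEK293 wells (600 cells/well) during continuous compound exposure at 37 C. Each assay gives one read point: 0, 8, 16, 24, 32 or 40 h.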

[2] = A CellTox Green Cytotoxicity Assay to monitor cytotoxicity in HepG2 cells - 0 hour (AID 1224882); conditions: CellTox Green fluorescence; series mostly up to 76.8 µM; note: nearly all actives have a fitted effect of over 35% in size
Outline: (§2)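 Real-time cytotoxicity: fluorescence of a cell-impermeant cyanine dye binding DNA of dead HepG2 cells, measured repeatedly (0–40 h) during compound exposure at 37 C. Cells seeded 600/well with reagent, dosed after 5 h.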

[3] = A CellTox Green Cytotoxicity Assay to monitor cytotoxicity in HepG2 cells - 32 hour (AID 1224883); conditions: CellTox Green fluorescence; series mostly up to 76.8 µM; note: nearly all actives have a fitted effect of over 50% in size; note: potency is the fitted concentration of half-maximal effect
Outline: as §2

[4] = A CellTox Green Cytotoxicity Assay to monitor cytotoxicity in HEK293 cells - 8 hour (AID 1224884); conditions: CellTox Green fluorescence; series mostly up to 76.8 µM; note: nearly all actives have a fitted effect of over 35% in size
Outline: as §1

[5] = qHTS RealTime-Glo MT Cell Viability Assay in HepG2 cells - 16 hour (AID 1224885); conditions: RealTime-Glo luminescence; series mostly up to 76.8 µM; note: nearly all actives have a fitted effect of over 50% in size; note: potency is the fitted concentration of half-maximal effect
Outline: (§3)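 HepG2 cells (600/well) were dispensed with RealTime-Glo reagents, incubated 5 h at 37 °C, then treated with compounds in DMSO for up to 40 h. Nonlytic NanoLuc luminescence reflecting viable cells was read at each stated time point.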

[6] = qHTS RealTime-Glo MT Cell Viability Assay in HEK293 cells - 8 hour (AID 1224887); conditions: RealTime-Glo luminescence; series mostly up to 76.8 µM; note: nearly all actives have a fitted effect of over 50% in size; note: potency is the fitted concentration of half-maximal effect
Outline: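 Luminescence, which tracks viable cell number through reduction of the prosubstrate to a NanoLuc substrate, was read over continuous 37 C culture. Cells (600/well) were premixed with reagent and rested 5 h before 23 nL of compound in DMSO was pinned.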

[7] = A CellTox Green Cytotoxicity Assay to monitor cytotoxicity in HEK293 cells - 16 hour (AID 1224888); conditions: CellTox Green fluorescence; series mostly up to 76.8 µM; note: nearly all actives have a fitted effect of over 35% in size
Outline: as §1

[8] = qHTS RealTime-Glo MT Cell Viability Assay in HEK293 cells - 24 hour (AID 1224886); conditions: RealTime-Glo luminescence; series mostly up to 76.8 µM; note: nearly all actives have a fitted effect of over 50% in size; note: potency is the fitted concentration of half-maximal effect
Outline: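 HEK293 cells seeded with NanoLuc/prosubstrate reagent, rested 5 h at 37 C, then dosed and kept at 37 C up to 40 h. Nonlytic real-time luminescence from viable cells read at 0, 8, 16, 24, 32 and 40 h.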

[9] = qHTS RealTime-Glo MT Cell Viability Assay in HepG2 cells - 0 hour (AID 1224889); conditions: RealTime-Glo luminescence; series mostly up to 76.8 µM; note: nearly all actives have a fitted effect of over 50% in size
Outline: as §3

SMILES	Potency [1]	Potency [2]	Potency [3]	Potency [4]	Potency [5]	Potency [6]	Potency [7]	Potency [8]	Potency [9]
Nc1ccc(O)c([N+](=O)[O-])c1	inactive	inactive	inactive	inactive	inactive	inactive	inactive	–	–
COc1ccc2cc(S(=O)(=O)N[C@H](CC(=O)N[C@H](Cc3ccc(CN4[C@H](C)CCC[C@@H]4C)cc3)C(=O)N(C)C(C)C)c3ccc4c(c3)OCO4)ccc2c1	52 µM (active)	inactive	52 µM (active)	–	52 µM (active)	46.3 µM (active)	–	41.3 µM (active)	–
CCCCCCCC(=O)OCC(COC(=O)CCCCCCC)OC(=O)CCCCCCC	inactive	inactive	inactive	inactive	inactive	inactive	inactive	inactive	inactive
OC[C@H]1O[C@H](O[C@]2(CCl)O[C@H](CCl)[C@@H](O)[C@@H]2O)[C@H](O)[C@@H](O)[C@H]1Cl	inactive	inactive	inactive	inactive	inactive	inactive	inactive	inactive	inactive
CN1[C@@H]2CC(OC(=O)[C@H](CO)c3ccccc3)C[C@H]1[C@@H]1O[C@@H]12 (stereo not given in full)	inactive	inactive	inactive	inactive	inactive	inactive	inactive	inactive	inactive
